CCT modulator: High-Throughput Screening for Modulators of Cytosolic Chaperonin Activity; activity change, % (no concentration beside the values), hits read low; purified chaperonin ATPase assay, HTRF ADP detection, 30 min; 360,000 compounds, 0.3% hits; in the data active = activity change below about -30%
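Nucleotide hydrolysis assay: TRiC at 20–40 nM final (set by batch activity) with 10 uM ATP, 30 min at 37 °C, in presence of 76 uM compound. Detection by competitive ADP HTRF, 30 min ambient.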
PLK1 PBD block: qHTS for Inhibitors of PLK1-PDB (polo-like kinase 1 - polo-box domain): Primary Screen; Potency, µM, usual class: inhibitors; 360,000 compounds, 2.8% hits; Plk1 PBD binding of FITC phosphopeptide, fluorescence polarization; Serine/threonine-protein kinase PLK1 (Homo sapiens), P53350; AID 720504, 2013; note: series mostly up to about 57 µM; nearly all actives have a fitted effect of over 65% in size
G9a inh: qHTS Assay for Inhibitors of Histone Lysine Methyltransferase G9a; G9a H3K9 monomethylation, AlphaScreen, 2 h; 350,000 compounds, 8.8% hits; Potency, µM (highest dose often 102 µM), usual class: inhibitors; Histone-lysine N-methyltransferase EHMT2 (Homo sapiens), Q96KQ7; AID 504332, 2011; note: nearly all actives have a fitted effect of over 75% in size
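AlphaScreen read-out: biotin-H3K9 peptide (500 nM) methylation by 20 nM enzyme with 20 uM SAM, 2 h at room temperature after 15 min compound preincubation; anti-monomethyl H3K9 antibody plus donor/acceptor beads, 10 min dark.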
VDR inh: Inhibitors of the vitamin D receptor (VDR): qHTS; VDR-SRC2-3 peptide fluorescence polarization, 2 h; Potency, µM, actives largely listed as inhibitors; 400,000 compounds, 0.93% hits
Target sequence (P11473 whole entry, looked up): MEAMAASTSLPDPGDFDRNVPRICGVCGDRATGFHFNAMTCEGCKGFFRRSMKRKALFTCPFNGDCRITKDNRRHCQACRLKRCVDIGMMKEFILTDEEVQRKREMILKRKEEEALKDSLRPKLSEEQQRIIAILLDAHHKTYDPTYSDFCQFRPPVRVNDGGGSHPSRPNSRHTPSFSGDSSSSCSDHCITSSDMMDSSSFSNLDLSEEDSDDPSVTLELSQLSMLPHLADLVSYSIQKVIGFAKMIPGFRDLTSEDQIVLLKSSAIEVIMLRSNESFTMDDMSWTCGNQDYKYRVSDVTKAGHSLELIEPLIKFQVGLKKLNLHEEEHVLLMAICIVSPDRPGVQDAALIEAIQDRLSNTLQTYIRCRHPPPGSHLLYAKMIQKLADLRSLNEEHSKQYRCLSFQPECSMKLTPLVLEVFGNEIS
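The screen uses fluorescence polarization to detect compounds that interfere with recruitment of the SRC2-3 coactivator peptide to VDR; plates are read after 2 h at room temperature.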
MmCpn inh: Inhibitors of TCP-1 ring complex (TRiC) of Methanococcus maripaludis (MmCpn): qHTS; Chaperonin Mm-Cpn (Methanococcus maripaludis); purified Mm-Cpn ATPase, ADP Transcreener TR-FRET; Potency, µM (doses to about 76.9 µM), most hits filed as inhibitors; 330,000 compounds, 0.031% hits; note: nearly all actives have a fitted effect of over 80% in size
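Measured: ADP formation by purified Mm-CPN. Conditions: 25 nM protein, 10 uM ATP, Tris pH 7.4 with Mg2+, K+ and DTT, 37°C for 30 min. Detection: Transcreener HTRF after 30 min at room temperature.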
Sfp inh: qHTS Assay for Inhibitors of Bacillus subtilis Sfp phosphopantetheinyl transferase (PPTase); 4'-phosphopantetheinyl transferase ffp (Bacillus subtilis), Q9F4F7; Biochemical Sfp PPTase activity, qHTS; Potency, µM, actives largely listed as inhibitors; 310,000 compounds, 3.5% hits;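 note: the enzyme is Sfp with the accession as filed and its product quenches rhodamine fluorescence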
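Compounds were incubated with enzyme (final 15 nM) for 15 min at room temperature before substrate addition started the reaction. Fluorescence at 525 nm excitation, 598 nm emission was recorded immediately and after 30 minutes.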
Numbers stand for hits; . = inactive; ? = inconclusive; / = no result given; ! = not confirmed by another sample; [ ] = another dose, or the depositor's remark. Shown are actives, neighbours in structure and some others; about 10% of the full set was active somewhere. Unless noted, calls come from the whole dose curve; as a rule, active = well fitted curve in the direction sought with a large enough effect; inconclusive = small, poorly fitted or top-dose-only effect, or another doubt; inactive = no such curve, though single readings can be large; an effect the other way counts as inactive or inconclusive.

SMILES	CCT modulator	PLK1 PBD block	G9a inh	VDR inh	MmCpn inh	Sfp inh
O=C(O/N=C/c1ccc2c(c1)OCO2)c1ccc([N+](=O)[O-])cc1	-31	.	.	.	.	.
COc1ccc(N2CCN(C(=O)c3ccc(COc4ccc([N+](=O)[O-])cc4)o3)CC2)cc1	.	.	22µM	.	.	.
CO[C@@H]1/C=C\CC(=O)N[C@@H](C)C(=O)OC[C@@H](OC)[C@H](C)CCCC(=O)OC[C@H]1C	/	/	/	/	/	.
Cc1cccc(C)c1OCC1CNC(=O)O1 (stereo not drawn)	.	27µM	.	.	.	.
CO[C@H]1C[C@@H]2CC[C@@H](C)[C@@](O)(O2)C(=O)C(=O)N2CCCC[C@H]2C(=O)O[C@H]([C@H](C)C[C@@H]2CC[C@@H](O)[C@H](OC)C2)CC(=O)[C@H](C)/C=C(/C)[C@@H](O)[C@@H](OC)C(=O)[C@H](C)C[C@H](C)C=C/C=C\C=C/1C	/	/	/	.	/	/
NS(=O)(=O)c1cccc(NC(=O)c2cc(=O)c3ccccc3o2)c1	.	.	.	.	.	.
CCCCCOCC1CC(C/C(C)=N/NC(N)=O)(C(=O)OCC)C(=O)O1 (stereo not drawn)	-41.2	.	/	.	.	.
CCOc1ccc(C(=O)Nc2ccc3oc(-c4cccc5ccccc45)nc3c2)cc1	/	/	.	.	/	/
O=c1nc(N2CCOCC2)ccn1-c1nc(-c2ccccc2)sc1-c1ccccc1	.	30µM	/	.	?	.
COc1cccc(CNC(=O)C2Cc3ccccc3CN2C(C)=O)c1 (stereo not drawn)	.	30µM	.	?	.	.
Cn1cc(C(F)(F)F)nc1-c1ccc(OCC(O)CNCCOc2ccc(O)c(C(N)=O)c2)cc1 (stereo not drawn)	.	.	25µM!	.	.	.
COC(=O)C1=C(C(=O)OC)[C@@H]2N(C)c3ccc(OC)cc3[C@@]23C[C@@H](C(=O)OC)N(S(=O)(=O)c2ccc(Br)cc2)C3=N1	/	/	/	/	/	.
Cc1csc2nc(-c3cccc(NC(=O)c4cccc(F)c4)c3)cn12	/	/	.	.	/	/
COc1ccc(CN2C[C@H](C)[C@@H](CC(=O)NCc3ccccc3)C2=O)cc1	.	?	50µM	.	.	.
COc1cc(C2NC(=O)c3c(sc4c3CCN(C)C4)N2)ccc1OC(=O)c1ccccc1 (stereo not drawn)	/	/	10µM	.	/	/
O=C(NCc1ccc2c(c1)OCO2)c1ccc2c(c1)N(Cc1c(F)cccc1Cl)C(=O)c1ccccc1S2	/	/	.	.	/	/
O=C(Cc1c(Cl)cccc1Cl)OCc1ccccn1	.	.	.	.	.	.
Cc1ccc2nc(Cl)c(CNCc3ccccc3)cc2c1	.	24µM	/	.	.	.
Cc1ccc(Cl)cc1NC(=O)c1ccc(-c2nc(CSc3ccccc3)c(C)o2)cc1	/	/	.	.	/	/
CSc1ccccc1OCc1cc(C(=O)N(C)CCn2nc(C)cc2C)no1	.	3.36µM	.[0.501 µM]	?	.	.
COc1ccc(-c2nn(-c3ccccc3)cc2/C=N/Nc2ccc(Cl)c(C(=O)O)c2)cc1OC	.	.	40µM	.	.	.
CCCCNCCOCCOc1ccc(F)cc1	.	.	11µM	.	.	.
Cc1ccc(NC(=O)Cn2nc(C)c3nn(-c4ccc(Cl)cc4)c(C)c3c2=O)cc1F	/	/	.	.	/	/
CCOC(=O)SC1=N/C(=C\c2ccc(N(C)C)cc2)C(=O)S1	.	.	10µM	.	.	.
O=C(O)/C=C\C(=O)Nc1ccc(N2CCN(c3cccc(Cl)c3)CC2)cc1	.	?	/	.	.	.
SMILES	CCT modulator	PLK1 PBD block	G9a inh	VDR inh	MmCpn inh	Sfp inh
CCN1C(C)=C(C(=O)OC(C)C)C(c2ccccc2Cl)C(C(=O)O)=C1C(=O)O (stereo not drawn)	/	/	/	.	/	.
Cc1nnc(N/N=C/c2cc([N+](=O)[O-])c(N3CCC(C)CC3)cc2N2CCC(C)CC2)n1N	.	.	?	.	.	?
COc1ccc(OC)c(/C=N/N=C2\SCC(=O)N2Cc2ccco2)c1	.	.	.	.	.	56µM
O=C(CCN1CCN(c2ccccc2)CC1)c1ccc(Cl)cc1	.	?	28µM	79µM	.	.
Cc1nn(C)c2c1c(C(F)(F)F)cc(=O)n2C(C)C(=O)NCc1ccccc1 (stereo not drawn)	/	/	.	.	/	/
O=C(Nc1ccccc1N1CCCC1)c1cc(S(=O)(=O)N2CCOCC2)ccc1Cl	.	.	50.1µM	.	.	/
CC(=O)[C@@H]1CC[C@@H]2[C@@H]3C[C@H](C)C4=CC(=O)CC[C@@]4(C)[C@H]3[C@H](O)C[C@]21C	/	/	.[21.5 µM]	.	/	.
O=C(O)Cc1csc(Nc2cccc(Cl)c2)n1	.	.	.	.	.	.
Cc1ccc(NC(=O)CC2Nc3cccc4cccc(c34)NC2=O)cc1 (stereo not drawn)	/	/	?	.	/	/
CCS(=O)(=O)CCSc1nc2ccccc2s1	.	?	?	.	.	.
COC/C=C/C1=CC2=CC(=O)C(C)(OC(=O)CCc3ccccc3)C(=O)C2=CO1 (stereo not drawn)	/	/	/	.	/	.
CCOc1c2c(c(-c3ccc4c(c3)OCO4)c3cc(OC)c(OC)cc13)C(=O)OC2	/	/	/	.	/	/
Cc1cc(SC#N)cc(C)c1NC(=O)CCl	.	?	?	?	.	.
CN1C(=O)c2cccc3c(N(C)C)ccc(c23)C1=O	.	.	/	.	.	.
Cc1cc(=O)n(C(C)C(=O)NCc2ccccc2Cl)c2c1c(C)nn2-c1ccccc1 (stereo not drawn)	/	/	.	.	/	/
Cc1cc(-c2ccccc2)nc(N(C)NC(=O)C2CC2)c1S(C)(=O)=O	.	.	.	.	.	.
O=c1cc(-c2ccccc2)oc2ccc(Br)cc12	.	.	/	.	.	/
COc1ccc(N2CCN(C(=O)COC(=O)CCS(=O)(=O)c3ccc(C)cc3)CC2)cc1	.	.	40µM	.	.	/
O=C1C=C(Nc2ccc(F)cc2)c2ccccc2C1=O	.	.	7.9µM	.	.	/
COc1cc2[nH]c(=S)nc(NCCC(C)C)c2cc1OC	.	?	18µM	.	.	.
CCc1cc(C(=O)OC)c(NC(=O)c2ccoc2C)s1	-45	.	.	.	.	.

Screens as filed in PubChem.
